Results: PubChem BioAssay AID624304 (Sanford-Burnham Center for Chemical Genomics, 2012)
Screen size: about 360,000 compounds; about 1,800 (0.5%) were called active. Only a selection was taken, and actives are over-represented in it overall. A number with no mark means an inactive call.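 The calls were made as follows: active = interference check ratio from 0.5 to 1.5 plus GFP to RFP signal ratio inhibition reaching or exceeding a fixed threshold (cut at about 30% in these data, passing the limit was not always enough); inactive = the rest.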

Assay: suppressors of acrylamide-induced Pgst-4::GFP reporter in worms, primary screen, SKN-1 inhibitor project, whole organism, uHTS, GFP/RFP fluorescence ratio, strain VP596 (AID 624304)
Details: C. elegans VP596 Pgst-4::GFP/RFP ratio, 24 h, at 21.8 µM, hits give high values

For Cc1ccc(P(=S)(c2ccc(C)o2)N2CCOCC2)o1, the inhibition was 36.8% (active).

Going from CN(C)C(=O)Oc1ccc(NC(=O)N2CCOCC2)cc1 to CC[N+]1(C)CCCC(OC(=O)C(O)(c2ccccc2)c2ccccc2)C1 (stereo not given), the inhibition falls from 12% to -6.17%.

Compared with CC1CCCN1CCC(C(N)=O)(c1ccccc1)c1ccccc1 (stereo not given), CN(C)CC1Oc2ccccc2OC1(O)c1ccccc1 (stereo not given) is lower in inhibition: -0.187% for the first, -1.82% for the second.
